# Assay results reported in PubChem BioAssay (EPA / NIEHS).
# Records with an inconclusive call do not appear. Active and inactive are the calls of the source. Rule for the calls, unless noted: active = hit-call score of the fitted dose curve at least 0.9, where 1 is the maximum; inactive = score below 0.9.
# How the values were obtained:
# [1] = CCTE_Mundy_HCI_Cortical_NOG_BPCount: CCTE's Neurite Outgrowth Assay in rat cortical cells for Branch Point Count, Mundy Lab (AID 2284237)
# Summary of the method: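 Measured 50.33 h after dosing, this morphology endpoint uses rat primary cortical cultures labelled for betaIII-tubulin. Branch points are quantified by high-content imaging, with DMSO as negative control and baseline.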
# [2] = CCTE_Mundy_HCI_hNP1_CellTiter: CCTE's Cell Titer-Glo 2 Assay in human neuroprogenitor cells for Viability, Mundy Lab (AID 2284241; active = hit-call score of the fitted dose curve at least 0.9, where 1 is the maximum;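 for AC50: a hit is a drop in ATP luminescence versus DMSO meaning reduced viability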)
# Summary of the method: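 Human neural progenitor cells (hNP1, WA09-derived) were plated on poly-L-ornithine/laminin and grown 40 to 44 hours at 37 °C, 5% CO2 before chemical addition. Twenty-four hours later, ATP was measured by CellTiter-Glo luminescence; loss of signal versus DMSO indicates reduced viability.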
smiles,measurement,setting,value
CC(=O)CC(c1ccccc1)c1c(O)c2ccccc2oc1=O (centres undefined),outcome,[1],inactive
OCC(O)CO,outcome,[1],inactive
same,outcome,[2],inactive
CN(C)CCCN1c2ccccc2Sc2ccc(Cl)cc21,AC50,[2],24.7 µM (active)
